# Assay results reported in PubChem BioAssay AID485344 (National Center for Advancing Translational Sciences (NCATS), 2010).
# The campaign covered roughly 340,000 compounds. About 6,900 (2%) were called active. No stated cut-off is given here; in the data, active means inhibition above about 30%; inactive means below that, where a call was filed. The list comes from a sample in which actives are over-represented; it also holds similar structures and randomly drawn compounds.
# Target: D(2) dopamine receptor (Homo sapiens) (UniProt P14416)
# Sequence (P14416 whole entry, looked up): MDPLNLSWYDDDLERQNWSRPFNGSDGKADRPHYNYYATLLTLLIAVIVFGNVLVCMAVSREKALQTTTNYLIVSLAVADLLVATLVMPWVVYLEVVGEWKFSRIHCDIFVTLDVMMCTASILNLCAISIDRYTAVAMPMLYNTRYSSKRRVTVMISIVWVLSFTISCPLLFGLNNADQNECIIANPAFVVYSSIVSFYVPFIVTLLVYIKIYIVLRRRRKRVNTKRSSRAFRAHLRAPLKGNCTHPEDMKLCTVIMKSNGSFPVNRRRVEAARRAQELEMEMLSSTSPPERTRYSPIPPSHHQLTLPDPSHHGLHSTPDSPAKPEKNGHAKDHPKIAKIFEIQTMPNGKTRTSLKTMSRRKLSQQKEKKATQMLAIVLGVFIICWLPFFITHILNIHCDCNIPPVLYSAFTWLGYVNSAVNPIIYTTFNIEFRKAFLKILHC
# Assay: HTS Assay for Allosteric Antagonists of the Human D2 Dopamine Receptor: Primary Screen for Antagonists; further: 0% is about no effect
# Settings: HEK293 TREx D2 cells, calcium flux, dopamine EC80; at 10 µM; stronger effect = higher value
# Description: NIH Chemical Genomics Center [NCGC] NIH Molecular Libraries Probe Centers Network [MLPCN] MLPCN Grant: NS064831-01 Assay Submitter (PI): David Sibley Dopamine receptors (DARs) are involved in the etiology and/or therapy of a number of neuropsychiatric and endocrine disorders. For instance, all receptor-based antiparkinsonian drugs work via stimulating the D2 DAR subtype whereas all FDA-approved antipsychotic agents are antagonists of this receptor. […] There are three different types of allosteric modulators that we are seeking, two of which will stimulate or augment receptor signaling, allosteric agonists and potentiators, while the third, allosteric antagonists, will attenuate receptor signaling. The present primary screening assay measures compound antagonism after an EC80 addition of dopamine by tracking calcium flux in a […], inducible Hek293 Trex D2 cell line.
# Freshly passaged cells are plated in 1536 well black, clear bottom plates at a density of 4000 cells/well in 3 ul of complete media containing 1x tetracycline inducer. After an overnight incubation at 30 C in 5% CO2, cells are loaded with 2 ul of the no wash Calcium Assay Kit (ABD Bioquest) and incubated at room temperature for 30 to 90 minutes. Agonist read: A 10 cycle (1 second/cycle) baseline measurement is taken and then the FDSS online 1536 pintool delivers 23 nl of compound library (as well as dopamine controls) to the plate. The plate is measured for kinetically at 1 cycle/sec for 180 seconds. Following the 180 second read, 1 ul of an EC80 (negative modulation assay) is delivered by an onboard pipette head. Measurements are taken kinetically for an additional 180 seconds.
row,Structure (SMILES),inhibition
1,COC(=O)C1=C(c2ccc3ccccc3c2)C[C@@H]2CC[C@H]1N2C(=O)NCCO,-12.6% (inactive)
2,Fc1ccc(N2CCN(Cc3ccc4c(c3)OCO4)CC2)cc1,65.6% (active)
3,COC(=O)C1=C(c2ccc(F)cc2OCc2ccccc2)C[C@@H]2CC[C@H]1N2C(=O)NCc1ccc2[nH]ccc2c1,4.27% (inactive)
4,COc1ccc(CN2CCN(c3ccccc3F)CC2)c(OC)c1,76.4% (active)
5,Fc1cccc(F)c1CN1CCN(Cc2c(F)cccc2F)CC1,-7.4% (inactive)
6,Cc1cc(=O)oc2c(C)c(OCC(=O)N3CCN(Cc4ccc5c(c4)OCO5)CC3)ccc12,3.54% (inactive)
7,COC(=O)C1=C(c2cccc(OCc3ccccc3)c2)C[C@@H]2CC[C@H]1N2C(=O)NCc1ccc(Br)cc1,-11.9% (inactive)
8,COc1ccccc1CN1CCN(C(=O)Cc2ccccc2)CC1,-40.7% (inactive)
9,c1cncc(CNCCc2c[nH]c3ccccc23)c1,33% (active)
10,O=C(O)CCn1cc(C=C2C(=O)NC(=S)NC2=O)c(-c2cccc(Br)c2)n1,18.3% (inactive)
11,COC(=O)C1=C(c2ccc(Cl)c(C(F)(F)F)c2)C[C@@H]2CC[C@H]1N2C(=O)NC(C)C,-9.37% (inactive)
12,Oc1cc2c(cc1CN1CCN(c3ccccc3)CC1)OCO2,108% (active)
13,NCC(O)c1ccc(O)cc1 (stereo not given),32.1% (active)
14,CCc1cccc2c(C#N)cn(CC(=O)N3CCOCC3)c12,-4.1% (inactive)
15,COC(=O)C1=C(c2cccc(OCc3ccccc3)c2)C[C@@H]2CC[C@H]1N2C(=O)NNCc1ccccc1,-6.45% (inactive)
16,O=C(Cc1ccccc1[N+](=O)[O-])N1CCN(Cc2ccc3c(c2)OCO3)CC1,-19.1% (inactive)
17,CC(C)c1ccc(O)c(CN2CCN(c3ccccc3)CC2)c1,-16.3% (inactive)
18,COc1ccc(CNCCc2c[nH]c3ccccc23)cc1OC,22.9% (inactive)

row,Structure (SMILES),inhibition
1,COC(=O)C1=C(c2ccc(F)cc2OCc2ccccc2)C[C@@H]2CC[C@H]1N2C(=O)NCc1ccc(Cl)cc1,-5.86% (inactive)
2,COC(=O)C1=C(c2ccccc2OCc2ccccc2)C[C@@H]2CC[C@H]1N2C(=O)NCc1ccc(OC)cc1,-2.56% (inactive)
3,C[C@]12CC[C@H](O)C[C@H]1CC[C@@H]1C2CC[C@]2(C)[C@@H](C3=CC(=O)OC3)[C@@H](O)C[C@]12O (stereo not given in full),8.92% (inactive)
4,CN1CCC(N(C)Cc2cccnc2)CC1,11.8% (inactive)
5,CCOC(=O)C1(CCc2ccccc2)CCN(Cc2ccco2)CC1,1.26% (inactive)
6,CCOC(=O)C1(Cc2ccc(Cl)cc2)CCN(C(C)CCn2cccn2)CC1 (stereo not given),77.6% (active)
7,COc1ccc(C(=O)C2CN(C)CC2C(=O)c2ccc(OC)cc2)cc1 (stereo not given),4.54% (inactive)
8,Cc1ccccc1NC(=O)COC(=O)c1cc(C)n(C2CC2)c1C,6.13% (inactive)
9,CCN1CCN(Cc2cc(OC)c3c(c2)OCO3)CC1,-21.1% (inactive)
10,COC(=O)C1=C(c2ccc(-c3ccccc3)c(F)c2)C[C@@H]2CC[C@H]1N2C(=O)NCc1ccc(F)cc1,-5.61% (inactive)
11,c1cncc(CNC2=NCCC2)c1,-1.77% (inactive)
12,CN1CCC(OC(=O)c2cccc(F)c2)CC1,8.08% (inactive)
13,Cn1c(O)c(C(=Nc2ccc(F)cc2)c2ccccc2)c(=O)n(C)c1=O,-2.27% (inactive)
14,CCc1ccc(OCC(=O)N2CCN(CC(=O)Nc3ccccc3Cl)CC2)cc1,-8.62% (inactive)
15,COC(=O)C1=C(c2ccc(F)cc2OCc2ccccc2)C[C@@H]2CC[C@H]1N2C(=O)NCc1ccc(OC)c(OC)c1,-1.84% (inactive)
16,Cc1ccc(C2CN(C)CC2C(=O)c2ccc(F)cc2)cc1 (stereo not given),70% (active)
17,COC(=O)C1=C(c2ccc(Cl)c(C(F)(F)F)c2)C[C@@H]2CC[C@H]1N2C(=O)NC1CC1,-0.929% (inactive)
